According to PubChem BioAssay AID1006 (Sanford-Burnham Center for Chemical Genomics, 2008):
Screen size: about 200,000 compounds; about 3,000 (1.5%) were called active. For the sample, actives were picked, then their nearest neighbours and some compounds at random. Values without a mark were called inactive.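 Rule for the calls: active = inhibition above about 50% when tested at 10 µM (limit read from the data); inactive = the rest.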

target: Luciferin 4-monooxygenase (Photinus pyralis) (UniProt P08659); experiment: inhibition of purified FLuc reporter enzyme – biochemical, luminescence, ATPLite, artefact control for luciferase-based inhibitor screens, primary screen (AID 1006); conditions: ATPLite firefly luciferase biochemical luminescence, 10 min; at 10 µM; stronger effect = higher value
Sequence (P08659 whole entry, looked up): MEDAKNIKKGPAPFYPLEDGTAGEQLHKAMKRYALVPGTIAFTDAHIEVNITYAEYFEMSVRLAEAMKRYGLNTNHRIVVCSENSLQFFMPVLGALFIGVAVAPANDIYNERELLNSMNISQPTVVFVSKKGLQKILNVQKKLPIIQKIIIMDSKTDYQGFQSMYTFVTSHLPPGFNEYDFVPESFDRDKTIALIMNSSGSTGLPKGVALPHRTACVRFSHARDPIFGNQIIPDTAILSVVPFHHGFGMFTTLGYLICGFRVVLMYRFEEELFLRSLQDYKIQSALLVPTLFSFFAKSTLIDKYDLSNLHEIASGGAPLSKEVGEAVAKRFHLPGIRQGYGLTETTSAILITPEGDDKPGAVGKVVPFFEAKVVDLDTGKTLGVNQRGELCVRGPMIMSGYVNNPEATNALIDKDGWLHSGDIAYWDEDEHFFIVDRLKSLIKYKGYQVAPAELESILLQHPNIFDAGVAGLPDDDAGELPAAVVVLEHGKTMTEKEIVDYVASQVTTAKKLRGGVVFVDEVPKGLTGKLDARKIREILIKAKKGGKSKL

For `C/C(=C\C(=O)c1ccccc1)Nc1cccc(O)c1`, which inhibition is on record?
Its inhibition is 44.4%.

For `Cc1ccc(NC(=O)Nc2ccc3oc(C)nc3c2)cc1`, which inhibition is on record?
The inhibition was 70.8% (active).

Which inhibition does the source give for `COc1cc(C(=S)N2CCOCC2)ccc1O` here?
The inhibition was -1%.

Which inhibition does the source give for `COc1ccc(/C=C/C(=O)N2CCCC2)cc1OC` here?
The inhibition was 5.6%.

Which inhibition does the source give for `Cc1ccnc2nc(C(=O)OCC(=O)N(CC(C)C)CC(C)C)nn12` here?
Its inhibition is -5.4%.

For `Cc1cccc(-n2c(C)cc(/C=N\NC(=O)c3cccs3)c2C)c1`, which inhibition is on record?
The inhibition was 50.3% (active).

`Cc1ccc(N(C(=O)Cc2cccs2)C(C(=O)NCC2CCCO2)c2ccncc2)cc1` (stereo unspecified) was tested. Which inhibition did it give?
Its inhibition is -3.7%.

How did the inhibition turn out when `O=C(c1cn2ccccc2n1)N1CCc2c([nH]c3ccccc23)C1c1ccccn1` (stereo unspecified) was run?
The inhibition was 1%.

Which inhibition does the source give for `C=CCc1cccc2cc(C(=O)Nc3ccc(NC(C)=O)cc3)c(=O)oc12` here?
The inhibition was -2.7%.

How did the inhibition turn out when `Cc1ccc(NC(=O)CNCc2ccccn2)cc1S(=O)(=O)N(C)C` was run?
The inhibition was -1.9%.

For `COc1ccc(NC(=O)CN2C(=O)CSC2=O)cc1`, which inhibition is on record?
Its inhibition is 1.6%.

`Cc1cc(NC(=O)CSc2nc3ccccc3n2CC(C)C)no1` was tested. Which inhibition did it give?
The inhibition was -5.3%.

With `Cc1nc(N2CCOCC2)sc1C(=O)NN` as the compound, how does the inhibition read?
The inhibition was 0.3%.

How did the inhibition turn out when `CN(C(=O)c1ccno1)c1nnc(-c2cccnc2)s1` was run?
Its inhibition is 0.1%.

Which inhibition does the source give for `O=C(OC1CCOC1=O)c1cccc(S(=O)(=O)Nc2ccc(F)cc2)c1` (stereo unspecified) here?
The inhibition was -4.8%.

How did the inhibition turn out when `Cc1ccc2cc(CN(c3ccc(C)c(C)c3)S(C)(=O)=O)c(=O)[nH]c2c1` was run?
Its inhibition is -3.5%.

With `O=C(/C=C/c1ccc(N2CCOCC2)cc1)c1ccccc1` as the compound, how does the inhibition read?
Its inhibition is 60.8% (active).

Which inhibition does the source give for `COc1ccc(F)c(-c2nc(CN3CCC(c4ccccc4)CC3)c(C)o2)c1` here?
The inhibition was 0.5%.

How did the inhibition turn out when `CCN(CCCNC(=O)CCn1c(=O)[nH]c2ccsc2c1=O)c1ccccc1` was run?
The inhibition was -2.6%.

With `CCOc1ccc(-c2ccc(SCC(=O)N3CCOCC3)nn2)cc1` as the compound, how does the inhibition read?
Its inhibition is 84.4% (active).

Which inhibition does the source give for `NC(=O)Cc1ccc2sc(-c3ccccc3)nc2c1` here?
The inhibition was 65.2% (active).

How did the inhibition turn out when `COc1cc(C(=S)NC2CCCCC2)ccc1O` was run?
The inhibition was -2.8%.

How did the inhibition turn out when `CCNS(=O)(=O)c1ccc(NC(=O)c2cncc(Br)c2)cc1` was run?
The inhibition was -4.2%.

`CCOc1ccc(-c2nnc(-c3ccco3)o2)cc1` was tested. Which inhibition did it give?
Its inhibition is 79.2% (active).

With `C/C(=N\Nc1nc2ccccc2[nH]1)c1cccs1` as the compound, how does the inhibition read?
Its inhibition is 73.6% (active).

With `N/C(=N\OC(=O)CCc1ccccc1)c1ccc(Cl)cc1` as the compound, how does the inhibition read?
The inhibition was 0.8%.

For `Cc1ccc(C2=C/C(=C\c3cccnc3)C(=O)O2)cc1`, which inhibition is on record?
Its inhibition is 52.2% (active).

With `Cc1cc(C)nc(SCC(=O)N(C)C)n1` as the compound, how does the inhibition read?
Its inhibition is -4.6%.

Which inhibition does the source give for `COc1cc(/C=N/Nc2nn3cnnc3c3ccccc23)cc(OC)c1OC` here?
The inhibition was 84.1% (active).

Which inhibition does the source give for `CCOc1ccc(NC(=O)c2cc(C)nc3ccccc23)cc1` here?
Its inhibition is -2.9%.

For `Cc1ccc(C(=O)N2CCCCCC2)cc1Br`, which inhibition is on record?
Its inhibition is -7.1%.

How did the inhibition turn out when `CCCN(CCC)CCCNC(=O)CNC(=O)c1nn(-c2ccc(OC)cc2)c(=O)c2ccccc12` was run?
Its inhibition is -0.3%.

How did the inhibition turn out when `COc1ccc(C2=NOC3(CC(=O)N(c4ccc(C)cc4)C3=O)C2)cc1` (stereo unspecified) was run?
Its inhibition is -1.7%.

Which inhibition does the source give for `Cc1ccc(N2CCN(C3=NC(=O)/C(=C\c4cccs4)S3)CC2)cc1` here?
The inhibition was -3.4%.

For `O=C(Oc1ccccc1)c1ccc2nccnc2c1`, which inhibition is on record?
Its inhibition is 13.3%.

`CC(=O)c1sc(NC(=O)c2ccc(C)cc2)nc1C` was tested. Which inhibition did it give?
The inhibition was 68.8% (active).

`CN(C(=O)COc1ccccc1)c1nnc(-c2ccncc2)s1` was tested. Which inhibition did it give?
Its inhibition is -2.1%.

With `C/C(=N\N=C(N)N)c1ccc(Cl)cc1` as the compound, how does the inhibition read?
Its inhibition is -7.1%.

Which inhibition does the source give for `COc1cccc(CC2(CO)CCCN(Cc3nc(-c4cccs4)oc3C)C2)c1` (stereo unspecified) here?
The inhibition was -8.7%.

For `Cc1ccc(CN2C(=O)N/C(=C/c3cc(C)n(-c4ccccn4)c3C)C2=O)cc1`, which inhibition is on record?
Its inhibition is 1.2%.

`O=C1OC(c2ccc(Cl)cc2)=N/C1=C\c1cccnc1` was tested. Which inhibition did it give?
Its inhibition is -3.3%.

`CC(C)N1C(=O)N(c2ccccc2)C(C)(O)CC1(C)C` (stereo unspecified) was tested. Which inhibition did it give?
The inhibition was -5.4%.

Which inhibition does the source give for `C=C(C)c1cccc(C(C)(C)NC(=O)NC2CCCC2)c1` here?
Its inhibition is -3.3%.

For `C/C(=N/N1CCN(Cc2cccc3ccccc23)CC1)c1cccnc1`, which inhibition is on record?
Its inhibition is -5.7%.

How did the inhibition turn out when `CCOc1ccc(S(=O)(=O)Nc2nccs2)cc1` was run?
Its inhibition is -7.4%.

For `COc1cc2c(C(=O)N3CCN(C)CC3)c(CSc3ccccc3)n(C)c2cc1Br`, which inhibition is on record?
Its inhibition is -9.2%.

How did the inhibition turn out when `Cc1cc(OC(=O)c2ccccc2Cl)ccc1N1C(=O)CCC1=O` was run?
The inhibition was 69% (active).

How did the inhibition turn out when `Cc1cc(/C=C2\SC(=Nc3ccc(N4CCOCC4)cc3)N(C)C2=O)c(C)n1-c1cccnc1` was run?
The inhibition was -0.4%.

How did the inhibition turn out when `CCC(C)(C)c1ccc(OCC(=O)N(C)C)c(C(C)(C)CC)c1` was run?
The inhibition was -6.6%.

Which inhibition does the source give for `Cc1ccc(C(=O)Oc2coc(CSc3nnc(NC(=O)c4cccs4)s3)cc2=O)cc1C` here?
The inhibition was -0.1%.

With `Cc1cccc(N2C(=O)c3cccnc3C2=O)c1` as the compound, how does the inhibition read?
The inhibition was 68.5% (active).
